Results on six compounds are retold here after PubChem BioAssay (Tox21).

A number with no mark means an inactive call. Inconclusive results are not listed. Calls of active or inactive are those of the source. Unless noted, calls follow the shape of the full dose curve.

Experiment [1] can be described thus: Nuclear factor erythroid 2-related factor 2/antioxidant responsive element (Nrf2/ARE) small molecule agonists: qHTS cell viability counter screen in human keratinocytes (AID 1919968; active = well fitted curve in the direction sought with a large enough effect in the repeat runs; an effect the other way counts as inactive or inconclusive; also: nearly all actives have a fitted effect of over 55% in size). Put shortly: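 KeratinoSens HaCaT cells, 1,500/well, preincubated 5 h, then exposed to compounds in DMSO for 23 h at 37 C/5% CO2. Viability read as CellTiter-Fluor fluorescence after 1 h, in the same wells as the ARE-luciferase read.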
In general terms: In qHTS, concentration-response curves come from the screen itself.

Experiment [2] is described as follows: Nuclear factor erythroid 2-related factor 2/antioxidant responsive element (Nrf2/ARE) small molecule agonists: luciferase reporter gene qHTS assay in human keratinocytes (AID 1919969). Also: nearly all actives have a fitted effect of over 35% in size. Also: potency is read from the fitted curve at half-maximal effect. In general terms: A reporter such as luciferase makes a cellular process visible.
The target in experiment [3] is Gonadotropin-releasing hormone receptor (Homo sapiens) (UniProt P30968). The experiment can be described thus: Human gonadotropin-releasing hormone receptor (GnRHR) small molecule agonists, calcium flux assay in GnRHR-HEK293 cells (AID 1920063). Also: nearly all actives have a fitted effect of over 35% in size. Put shortly:
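HEK293 cells stably expressing human GnRHR were dye-loaded for 1 h at 37 C. Compound was added in agonist mode and fluorescence (Ex/Em 480/540) recorded kinetically for 3 min. Fifteen concentrations, triplicates.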
Background: Calcium assays in cells follow changes in intracellular calcium, usually with a dye or a luminescent sensor.

Experiment [4] addresses KiSS-1 receptor (Homo sapiens) (UniProt Q969F8). The experiment can be described thus: Human kisspeptin (KISS1R) small molecule agonists, calcium flux assay in KISS1R-HEK293 cells (AID 1920064; active = well fitted curve in the direction sought with a large enough effect in the repeat runs; an effect the other way counts as inactive or inconclusive). Put shortly:
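HEK293 cells stably expressing human KISS1R were loaded with calcium dye for 1 h at 37 C, then given compound; fluorescence (Ex/Em 480/540) was read kinetically for 3 min. Fifteen concentrations, triplicate.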

Experiment [5] in a line: G protein-coupled receptor (GPCR) small molecule agonists, calcium flux assay: HEK293 wild type cell line counter screen (AID 1920065). Put shortly: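 Wild-type HEK293 cells plated 18 h, loaded with calcium dye 1 h at 37 C, then compounds added in agonist mode (ATP as positive control). Kinetic fluorescence Ex/Em 480/540 recorded 3 min at 1 sec intervals; 15 concentrations, triplicate.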

Experiment [6] can be described thus: p53 small molecule agonists, cell-based qHTS assay with human liver microsomes (AID 1963577).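 Also: p53 response element beta-lactamase reporter cells with liver microsomes plus NADPH.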 Put shortly:
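With metabolic activation: human liver microsomes (0.5 mg/mL final) plus NADPH (0.5 mg/mL final) added alongside compounds to p53RE-bla cells; 16 h 37 C exposure; beta-lactamase read by LiveBLAzer fluorescence.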

The nature of experiment [7]: p53 small molecule agonists, cell-based qHTS assay with rat liver microsomes (AID 1963578). Put shortly:
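Metabolic activation by rat liver microsomes and NADPH, each 0.5 mg/mL final, added right after compounds to p53RE-bla reporter cells (4,000/well, plated 5 h earlier). 16 h at 37 C, then LiveBLAzer substrate for 2 h at room temperature in the dark; fluorescence read-out.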

Experiment [8] is described as follows: p53 small molecule agonists, cell-based qHTS assay with human liver microsomes: qHTS cell viability counter screen (AID 1963579). Also: nearly all actives have a fitted effect of over 45% in size. Put shortly: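 Metabolic activation used human liver microsomes and NADPH, both 0.5 mg/mL final, over 16 hours at 37 C on p53RE-bla cells (4,000/well). Cytotoxicity measured by CellTiter-Glo luminescence, 30 min at room temperature.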

Experiment [9] in a line: p53 small molecule agonists, cell-based qHTS assay with rat liver microsomes: qHTS cell viability counter screen (AID 1963580). Also: nearly all actives have a fitted effect of over 45% in size. Put shortly:
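Viability is assessed in parallel with the p53 reporter read: HCT-116 p53RE-bla cells receive compounds plus rat microsomes and NADPH (0.5 mg/mL final apiece), incubate 16 h at 37 C, and then CellTiter-Glo luminescence is recorded.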

Experiment [10] in a line: p53 small molecule agonists, cell-based qHTS assay: qHTS cell viability counter screen (AID 1963581). Also: nearly all actives have a fitted effect of over 45% in size. Put shortly:
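p53RE-bla HCT-116 cells, compounds added 5 h after plating and incubated 16 h at 37 C. Cytotoxicity measured in the same wells as intracellular ATP by CellTiter-Glo luminescence after 30 min at room temperature.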

Experiment [11] in a line: p53 small molecule agonists, cell-based qHTS assay (AID 1963582; active = well fitted activation curve with a large enough effect in the signal ratio in the repeat runs, not every such curve was filed as active; the % refers to the signal ratio). Put shortly: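 p53RE-bla reporter cells, compounds added in DMSO after 5 h plating, incubated 16 h at 37 C. Beta-lactamase read via 2 h room-temperature LiveBLAzer B/G FRET substrate, fluorescence intensity.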
Experiment [12] concerns the target 5-hydroxytryptamine receptor 2A (Homo sapiens) (UniProt P28223). The experiment can be described thus: 5-hydroxytryptamine receptor 2A (HTR2A) small molecule antagonists, cell-based qHTS assay (AID 1963586). Also: nearly all actives have a fitted effect of over 45% in size. Put shortly:
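Antagonist-mode intracellular calcium assay: DOI (4 nM) added after 5 min compound pre-incubation at room temperature to dye-loaded HTR2A-CHO cells. Fluorescence followed for 3 min, sampled every second.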

Experiment [13] shares this target. The experiment can be described thus: 5-hydroxytryptamine receptor 2A (HTR2A) small molecule agonists, cell-based qHTS assay (AID 1963587). Also: nearly all actives have a fitted effect of over 30% in size. Put shortly:
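CHO cells stably expressing human HTR2A, plated 18 h, loaded with calcium dye 1 h at 37 C. Agonist mode: compounds added and intracellular calcium fluorescence recorded kinetically for 2 min at 1 sec intervals.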

Experiment [14] deals with Muscarinic acetylcholine receptor M1 (Homo sapiens) (UniProt P11229). The experiment can be described thus: Cholinergic receptor muscarinic 1 (CHRM1) small molecule antagonists, cell-based qHTS assay (AID 1963588). Also: nearly all actives have a fitted effect of over 40% in size. Also: potency is read from the fitted curve at half-maximal effect. Put shortly: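 CHRM1-CHO calcium-flux assay, antagonist mode. Cells were seeded 18 h, dye-loaded 1 h at 37 C and given compound for 5 min at RT, then acetylcholine was added at 50nM. FDSS fluorescence was read 3 min; 15 concentrations, three runs.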

Experiment [15] has the same target. Briefly: Cholinergic receptor muscarinic 1 (CHRM1) small molecule agonists, cell-based qHTS assay (AID 1963589). Also: nearly all actives have a fitted effect of over 35% in size. Put shortly: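 CHO cells stably expressing human CHRM1 were loaded with calcium dye for 1 h at 37 C, then compound was added in agonist mode. Intracellular calcium fluorescence was followed kinetically at 1 s intervals. Fifteen concentrations were tested in three independent runs.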

Experiment [16] in a line: cAMP Responsive Elements (CRE) small molecule agonists, cell-based qHTS assay (AID 1963590). Put shortly:
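CRE-bla HEK 293T cells, 2,000/well in DMEM with 10% dialyzed FBS and 25 mM HEPES, pre-incubated 18 h at 37 C, then exposed to compound 3 h at 37 C. Beta-lactamase reporter read with LiveBLAzer B/G FRET substrate after 2 h at room temperature.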

The target of experiment [17] is D(2) dopamine receptor (Homo sapiens) (UniProt P14416). Briefly: Dopamine D2 receptor (DRD2) small molecule antagonists, cell-based qHTS assay (AID 1963595; active = well fitted inhibition curve with a large enough effect in the signal ratio in the repeat runs, with a control signal flat; the % refers to the signal ratio). Put shortly: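 HEK293 cells stably expressing DRD2 were preincubated with 0.1 mM Ro20-1724, then with compound for 10 min at room temperature. Cells were stimulated with 200 nM NKH477 plus 12 nM quinpirole for 30 min, and cAMP was read by HTRF.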

Experiment [18] is described as follows: cAMP Responsive Elements (CRE) small molecule antagonists, cell-based qHTS assay (AID 1963591; active = well fitted inhibition curve with a large enough effect in the signal ratio in the repeat runs, not every such curve was filed as active; the % refers to the signal ratio). Put shortly: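 CRE-bla HEK293T cells plated 18 h, then given compound plus NKH477 at 0.25 uM final for 3 h at 37C. Beta-lactamase reporter read with LiveBLAzer B/G FRET substrate after 2 h at room temperature.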
In experiment [19] the target is D(2) dopamine receptor (Homo sapiens) (UniProt P14416). The experiment can be described thus: Dopamine D2 receptor (DRD2) small molecule agonists, cell-based qHTS assay (AID 1963594). Also: nearly all actives have a fitted effect of over 35% in size. Put shortly:
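HEK293 cells stably expressing human DRD2, pre-treated with PDE inhibitor Ro20-1724 (0.1 mM final) and compound 10 min at room temperature, then stimulated with NKH477 (200nM […]) for 30 min. cAMP read by HTRF (665/620 nm).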

The target in experiment [20] is Beta-2 adrenergic receptor (Homo sapiens) (UniProt P07550). The experiment can be described thus: Adrenergic beta2 receptor (ADRB2) small molecule antagonists, cell-based qHTS assay (AID 1963592). Also: series mostly up to about 92 µM; nearly all actives have a fitted effect of over 50% in size. Put shortly:
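Cells (CHO, stable ADRB2 overexpression) incubated 18-20hr at 37C; compounds added from DMSO; agonist mix (1nM isoproterenol, 100uM IBMX, 25uM Ro-20-1724) added; 0.5hr RT; d2-cAMP and anti-cAMP-cryptate added; 1hr RT; 665/615 nm read.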

Sequence of 5-hydroxytryptamine receptor 2A (Homo sapiens) (P28223 whole entry, looked up): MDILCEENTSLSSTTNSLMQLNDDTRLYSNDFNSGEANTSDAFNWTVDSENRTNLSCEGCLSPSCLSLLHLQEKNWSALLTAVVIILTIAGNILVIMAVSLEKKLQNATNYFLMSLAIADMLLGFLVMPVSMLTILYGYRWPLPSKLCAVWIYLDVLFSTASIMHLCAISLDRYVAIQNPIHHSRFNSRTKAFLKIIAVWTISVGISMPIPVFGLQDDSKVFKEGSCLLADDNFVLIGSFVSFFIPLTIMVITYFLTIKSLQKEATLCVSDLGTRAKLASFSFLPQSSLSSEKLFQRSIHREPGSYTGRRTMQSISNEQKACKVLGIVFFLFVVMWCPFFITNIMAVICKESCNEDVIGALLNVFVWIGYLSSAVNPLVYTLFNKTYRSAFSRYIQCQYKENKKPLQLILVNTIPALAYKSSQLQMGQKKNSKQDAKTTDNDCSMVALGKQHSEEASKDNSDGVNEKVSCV
Sequence of KiSS-1 receptor (Homo sapiens) (Q969F8 whole entry, looked up): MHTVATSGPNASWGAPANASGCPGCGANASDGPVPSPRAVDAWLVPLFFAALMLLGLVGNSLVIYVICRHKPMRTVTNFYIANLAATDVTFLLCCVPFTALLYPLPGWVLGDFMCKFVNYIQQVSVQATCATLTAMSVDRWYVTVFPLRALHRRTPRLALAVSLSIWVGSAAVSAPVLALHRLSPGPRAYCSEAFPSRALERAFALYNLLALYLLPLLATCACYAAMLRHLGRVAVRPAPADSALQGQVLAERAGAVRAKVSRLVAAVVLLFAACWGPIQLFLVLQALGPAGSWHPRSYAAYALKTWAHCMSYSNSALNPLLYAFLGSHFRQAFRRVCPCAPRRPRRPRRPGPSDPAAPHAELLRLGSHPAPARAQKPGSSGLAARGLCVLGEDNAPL
Sequence of D(2) dopamine receptor (Homo sapiens) (P14416 whole entry, looked up): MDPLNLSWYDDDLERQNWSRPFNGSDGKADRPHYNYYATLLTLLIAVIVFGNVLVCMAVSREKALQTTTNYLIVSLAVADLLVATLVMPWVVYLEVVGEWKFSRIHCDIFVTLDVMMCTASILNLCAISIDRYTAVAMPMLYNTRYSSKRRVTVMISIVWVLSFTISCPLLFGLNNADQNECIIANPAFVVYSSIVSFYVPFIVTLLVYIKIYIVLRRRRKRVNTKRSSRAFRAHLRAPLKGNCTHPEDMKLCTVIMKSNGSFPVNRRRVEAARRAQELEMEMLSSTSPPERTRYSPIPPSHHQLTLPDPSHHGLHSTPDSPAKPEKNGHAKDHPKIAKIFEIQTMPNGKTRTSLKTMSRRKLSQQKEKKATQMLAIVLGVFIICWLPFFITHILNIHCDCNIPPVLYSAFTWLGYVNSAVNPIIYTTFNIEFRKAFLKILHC
Sequence of Gonadotropin-releasing hormone receptor (Homo sapiens) (P30968 whole entry, looked up): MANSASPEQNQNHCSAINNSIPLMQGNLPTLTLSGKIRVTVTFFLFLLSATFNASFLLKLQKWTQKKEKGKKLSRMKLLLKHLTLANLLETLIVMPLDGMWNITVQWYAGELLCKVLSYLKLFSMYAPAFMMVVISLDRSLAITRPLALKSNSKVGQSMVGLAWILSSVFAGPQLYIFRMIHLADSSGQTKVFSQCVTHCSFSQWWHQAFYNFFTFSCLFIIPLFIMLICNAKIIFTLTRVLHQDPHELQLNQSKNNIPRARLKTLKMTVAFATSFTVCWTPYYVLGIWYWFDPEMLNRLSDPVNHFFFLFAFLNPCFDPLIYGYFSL
Sequence of Muscarinic acetylcholine receptor M1 (Homo sapiens) (P11229 whole entry, looked up): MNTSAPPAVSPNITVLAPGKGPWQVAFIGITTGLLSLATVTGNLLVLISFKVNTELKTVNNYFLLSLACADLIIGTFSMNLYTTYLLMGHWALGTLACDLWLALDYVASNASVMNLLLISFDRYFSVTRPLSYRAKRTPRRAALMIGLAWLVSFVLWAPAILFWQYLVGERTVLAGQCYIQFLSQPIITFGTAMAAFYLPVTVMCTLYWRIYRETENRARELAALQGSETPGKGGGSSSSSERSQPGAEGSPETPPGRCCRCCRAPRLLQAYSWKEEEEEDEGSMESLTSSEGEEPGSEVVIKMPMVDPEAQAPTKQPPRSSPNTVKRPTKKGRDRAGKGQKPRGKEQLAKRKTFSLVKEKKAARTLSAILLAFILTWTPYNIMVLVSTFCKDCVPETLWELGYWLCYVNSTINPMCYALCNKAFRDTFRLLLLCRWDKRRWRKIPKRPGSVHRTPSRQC
Sequence of Beta-2 adrenergic receptor (Homo sapiens) (P07550 whole entry, looked up): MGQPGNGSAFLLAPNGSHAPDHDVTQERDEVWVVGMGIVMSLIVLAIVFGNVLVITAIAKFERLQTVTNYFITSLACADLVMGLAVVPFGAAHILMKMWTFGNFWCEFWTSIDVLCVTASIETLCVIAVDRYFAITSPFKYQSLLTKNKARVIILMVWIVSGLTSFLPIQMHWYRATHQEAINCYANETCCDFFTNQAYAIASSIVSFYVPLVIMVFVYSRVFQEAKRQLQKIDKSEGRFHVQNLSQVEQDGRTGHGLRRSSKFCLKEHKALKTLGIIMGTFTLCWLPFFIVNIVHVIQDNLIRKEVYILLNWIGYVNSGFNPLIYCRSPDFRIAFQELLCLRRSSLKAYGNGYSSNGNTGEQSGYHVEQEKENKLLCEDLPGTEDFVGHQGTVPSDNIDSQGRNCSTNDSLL

In the case of `CC(=O)N/N=C/c1ccc([N+](=O)[O-])o1`, the Potency entry in experiment [1], in experiment [3], in experiment [6], in [7], in experiment [8] and in experiment [9] was “inactive” throughout. Further, the Potency result in experiment [10], in experiment [11], in experiment [12], in experiment [13], in experiment [15] and in [16] was “inactive” in each case. In [17], the Potency entry is “inactive”. Besides, the values for the Potency in experiment [2] and in [14] were 33.5 µM (active) and 0.0326 µM (active), respectively. In addition, the outcome in experiment [4] and in [5] was inactive.
On to `CC1(C)OC[C@@H](COC(=O)CCc2ccc(OC[C@@H](O)CNCCNC(=O)N3CCOCC3)cc2)O1`, for which the Potency entry in experiment [1], in [2], in [3], in experiment [6], in [7] and in experiment [8] was “inactive” throughout. The Potency result in [9], in [10], in experiment [11], in [12], in experiment [13] and in experiment [14] was “inactive” throughout. The Potency entry in experiment [15], in [16], in [18], in experiment [19] and in [17] was “inactive” each time. In addition, the outcome in experiment [4] and in experiment [5] was inactive.
For `SCCCCCCCCS`, the Potency entry in experiment [1], in experiment [2], in [3], in [6], in [7] and in experiment [8] was “inactive” each time. The Potency entry in experiment [9], in experiment [10], in experiment [11], in experiment [12], in [13] and in [14] was “inactive” in each case. Besides, the Potency entry in experiment [15], in experiment [16], in experiment [20], in experiment [19] and in experiment [17] was “inactive” throughout. Besides, the outcome in experiment [4] and in [5] was inactive.
Consider `O=P(O)(O)Oc1ccccc1`, for which the Potency entry in experiment [1], in [2], in experiment [3], in experiment [6], in experiment [7] and in experiment [8] was “inactive” throughout. Also, the Potency entry in experiment [9], in experiment [10], in [11], in [12], in [13] and in [14] was “inactive” in each case. The Potency result in experiment [15], in experiment [16] and in experiment [17] was “inactive” in each case. The outcome in experiment [4] and in [5] was inactive.
On to `CCOC(=O)[C@H](C)O`, for which the Potency entry in experiment [1], in experiment [2], in experiment [3], in [6], in experiment [7] and in experiment [8] was “inactive” each time. Further, the Potency entry in [9], in experiment [10], in experiment [11], in experiment [12], in experiment [13] and in experiment [14] was “inactive” each time. For the same compound, the Potency entry in experiment [15], in experiment [16], in experiment [20], in [19] and in experiment [17] was “inactive” each time. The outcome in experiment [4] and in experiment [5] was inactive.
As to `COc1cc(C)ccc1O`, the Potency result in experiment [1], in [2], in experiment [3], in experiment [6], in experiment [7] and in experiment [8] was “inactive” each time. Also, the Potency result in experiment [9], in experiment [10], in experiment [11], in experiment [12], in [13] and in experiment [14] was “inactive” in each case. Besides, the Potency entry in experiment [15], in experiment [16], in experiment [19] and in experiment [17] was “inactive” throughout. The outcome in experiment [4] and in [5] was inactive.
